# Molecular target: T1, ERG (Homo sapiens, UniProt P11308 1-479)
# T1 sequence: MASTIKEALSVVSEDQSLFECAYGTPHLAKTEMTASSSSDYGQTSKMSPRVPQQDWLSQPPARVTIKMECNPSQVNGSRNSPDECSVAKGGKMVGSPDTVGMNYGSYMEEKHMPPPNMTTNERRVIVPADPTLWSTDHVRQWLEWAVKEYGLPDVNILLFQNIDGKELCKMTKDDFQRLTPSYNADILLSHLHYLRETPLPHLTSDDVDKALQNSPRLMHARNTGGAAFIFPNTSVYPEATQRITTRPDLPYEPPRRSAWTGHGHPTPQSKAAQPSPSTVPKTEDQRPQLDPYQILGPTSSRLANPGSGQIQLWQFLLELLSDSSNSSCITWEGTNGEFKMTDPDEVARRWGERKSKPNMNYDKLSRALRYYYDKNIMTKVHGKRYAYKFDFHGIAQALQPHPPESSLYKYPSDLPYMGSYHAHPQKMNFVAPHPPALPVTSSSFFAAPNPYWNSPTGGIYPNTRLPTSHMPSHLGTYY
# Experiment: DAPPL (digital affinity profiling via proximity ligation, sequencing); 10 mM Tris-HCl pH 7.5, 50 mM NaCl, 1 mM DTT, 4% glycerol, room temperature, 30 min; GST-TFs on glutathione beads, 16-mer random dsDNA library, 0.1% formaldehyde crosslink after washing; high values mean tight binding
# Conditions: protein: recombinant; tags: N-terminal GST; dsDNA, one strand shown
# Method in brief: (§1)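 Binding signal is each hexamer's read frequency for a factor divided by its frequency in the tag-only sample. The factors were GST-fused human transcription factors from yeast, captured on glutathione beads, DNA-barcoded and pooled with that sample. Pools were incubated with 200 nmole of a random double-stranded 16-mer DNA library in Tris/NaCl/DTT/glycerol buffer at room temperature for 30 min, then washed, crosslinked with 0.1% formaldehyde, proximity-ligated with BsaI/T4 ligase (1 h, 37 °C), PCR-amplified and sequenced on an Illumina NextSeq500.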
row,Sequence,binding signal
1,GTCTCG,"1.26 fold enrichment (6-mer frequency, TF over GST control)"
2,CGTATA,"1.11 fold enrichment (6-mer frequency, TF over GST control)"
3,GAATGT,"1.08 fold enrichment (6-mer frequency, TF over GST control)"
4,TCAAAC,"1.26 fold enrichment (6-mer frequency, TF over GST control)"
5,TTACGG,"1.31 fold enrichment (6-mer frequency, TF over GST control)"
6,CTCACG,"1.33 fold enrichment (6-mer frequency, TF over GST control)"
7,TCCTAT,"1.45 fold enrichment (6-mer frequency, TF over GST control)"
8,ATGCTC,"1.34 fold enrichment (6-mer frequency, TF over GST control)"
9,TCCGAA,"1.3 fold enrichment (6-mer frequency, TF over GST control)"
10,ATTTGA,"1.23 fold enrichment (6-mer frequency, TF over GST control)"
11,CTGCAT,"1.41 fold enrichment (6-mer frequency, TF over GST control)"
12,ACGTAT,"1.17 fold enrichment (6-mer frequency, TF over GST control)"
13,GGCTCT,"1.26 fold enrichment (6-mer frequency, TF over GST control)"
14,GCCTAA,"1.24 fold enrichment (6-mer frequency, TF over GST control)"
15,CGATTG,"1.26 fold enrichment (6-mer frequency, TF over GST control)"
16,TTACAT,"1.31 fold enrichment (6-mer frequency, TF over GST control)"
17,TAAATT,"1.22 fold enrichment (6-mer frequency, TF over GST control)"
18,CCCTCG,"1.14 fold enrichment (6-mer frequency, TF over GST control)"
19,TGCGCT,"1.25 fold enrichment (6-mer frequency, TF over GST control)"
20,CAAAAT,"1.27 fold enrichment (6-mer frequency, TF over GST control)"

row,Sequence,binding signal
1,TTAGCT,"1.15 fold enrichment (6-mer frequency, TF over GST control)"
2,TAACCT,"1.12 fold enrichment (6-mer frequency, TF over GST control)"
3,AACATA,"1.26 fold enrichment (6-mer frequency, TF over GST control)"
4,TACCTA,"1.13 fold enrichment (6-mer frequency, TF over GST control)"
5,ACTCAA,"1.21 fold enrichment (6-mer frequency, TF over GST control)"
6,AAAAAT,"1.26 fold enrichment (6-mer frequency, TF over GST control)"
7,CCAATT,"1.24 fold enrichment (6-mer frequency, TF over GST control)"
8,CCGATT,"1.34 fold enrichment (6-mer frequency, TF over GST control)"
9,ACCTCT,"1.41 fold enrichment (6-mer frequency, TF over GST control)"
10,AGCTCT,"1.11 fold enrichment (6-mer frequency, TF over GST control)"
11,TGTATG,"1.14 fold enrichment (6-mer frequency, TF over GST control)"
12,CAATCC,"1.24 fold enrichment (6-mer frequency, TF over GST control)"
13,AAGTAC,"1.53 fold enrichment (6-mer frequency, TF over GST control)"
14,TCAACC,"1.14 fold enrichment (6-mer frequency, TF over GST control)"
15,GATGAC,"1.59 fold enrichment (6-mer frequency, TF over GST control)"
16,ATTCGT,"1.15 fold enrichment (6-mer frequency, TF over GST control)"
17,ATGGCC,"1.46 fold enrichment (6-mer frequency, TF over GST control)"
18,GAAAAT,"1.07 fold enrichment (6-mer frequency, TF over GST control)"
19,TTACAC,"1.27 fold enrichment (6-mer frequency, TF over GST control)"

# Molecular target: ELF1 (Homo sapiens, UniProt P32519 1-619)
# Sequence (P32519 whole entry): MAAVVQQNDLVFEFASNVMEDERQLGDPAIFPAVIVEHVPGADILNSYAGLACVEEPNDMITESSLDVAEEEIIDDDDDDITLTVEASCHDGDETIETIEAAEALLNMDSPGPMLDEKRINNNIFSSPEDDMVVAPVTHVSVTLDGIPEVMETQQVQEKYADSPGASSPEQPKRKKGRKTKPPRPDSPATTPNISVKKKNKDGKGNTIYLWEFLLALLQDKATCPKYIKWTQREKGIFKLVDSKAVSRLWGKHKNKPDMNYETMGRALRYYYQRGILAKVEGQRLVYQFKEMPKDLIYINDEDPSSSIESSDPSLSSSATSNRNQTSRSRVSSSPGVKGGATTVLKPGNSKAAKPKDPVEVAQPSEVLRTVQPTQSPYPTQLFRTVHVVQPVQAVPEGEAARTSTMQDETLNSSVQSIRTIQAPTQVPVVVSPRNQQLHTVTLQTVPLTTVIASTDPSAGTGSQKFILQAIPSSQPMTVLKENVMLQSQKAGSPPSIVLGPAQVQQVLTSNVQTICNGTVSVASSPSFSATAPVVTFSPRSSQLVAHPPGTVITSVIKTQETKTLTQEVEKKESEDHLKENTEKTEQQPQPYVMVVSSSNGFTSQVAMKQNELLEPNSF
# Experiment: as above
# Conditions: protein: recombinant; tags: N-terminal GST; dsDNA, one strand shown
# Method in brief: as §1
row,Sequence,binding signal
1,GTCTCG,"1.32 fold enrichment (6-mer frequency, TF over GST control)"
2,CGTATA,"1.11 fold enrichment (6-mer frequency, TF over GST control)"
3,GAATGT,"1.03 fold enrichment (6-mer frequency, TF over GST control)"
4,TCAAAC,"1.15 fold enrichment (6-mer frequency, TF over GST control)"
5,TTACGG,"1.26 fold enrichment (6-mer frequency, TF over GST control)"
6,CTCACG,"1.25 fold enrichment (6-mer frequency, TF over GST control)"
7,TCCTAT,"1.46 fold enrichment (6-mer frequency, TF over GST control)"
8,ATGCTC,"1.36 fold enrichment (6-mer frequency, TF over GST control)"
9,TCCGAA,"1.23 fold enrichment (6-mer frequency, TF over GST control)"
10,ATTTGA,"1.12 fold enrichment (6-mer frequency, TF over GST control)"
11,CTGCAT,"1.47 fold enrichment (6-mer frequency, TF over GST control)"
12,ACGTAT,"1.17 fold enrichment (6-mer frequency, TF over GST control)"
13,GGCTCT,"1.29 fold enrichment (6-mer frequency, TF over GST control)"
14,GCCTAA,"1.22 fold enrichment (6-mer frequency, TF over GST control)"
15,CGATTG,"1.24 fold enrichment (6-mer frequency, TF over GST control)"
16,TTACAT,"1.31 fold enrichment (6-mer frequency, TF over GST control)"
17,TAAATT,"1.27 fold enrichment (6-mer frequency, TF over GST control)"
18,CCCTCG,"1.34 fold enrichment (6-mer frequency, TF over GST control)"
19,TGCGCT,"1.19 fold enrichment (6-mer frequency, TF over GST control)"
20,CAAAAT,"1.18 fold enrichment (6-mer frequency, TF over GST control)"

row,Sequence,binding signal
1,TTAGCT,"1.27 fold enrichment (6-mer frequency, TF over GST control)"
2,TAACCT,"1.35 fold enrichment (6-mer frequency, TF over GST control)"
3,AACATA,"1.28 fold enrichment (6-mer frequency, TF over GST control)"
4,TACCTA,"1.34 fold enrichment (6-mer frequency, TF over GST control)"
5,ACTCAA,"1.22 fold enrichment (6-mer frequency, TF over GST control)"
6,AAAAAT,"1.31 fold enrichment (6-mer frequency, TF over GST control)"
7,CCAATT,"1.16 fold enrichment (6-mer frequency, TF over GST control)"
8,CCGATT,"1.36 fold enrichment (6-mer frequency, TF over GST control)"
9,ACCTCT,"1.47 fold enrichment (6-mer frequency, TF over GST control)"
10,AGCTCT,"1.23 fold enrichment (6-mer frequency, TF over GST control)"
11,TGTATG,"1.23 fold enrichment (6-mer frequency, TF over GST control)"
12,CAATCC,"1.22 fold enrichment (6-mer frequency, TF over GST control)"
13,AAGTAC,"1.49 fold enrichment (6-mer frequency, TF over GST control)"
14,TCAACC,"1.16 fold enrichment (6-mer frequency, TF over GST control)"
15,GATGAC,"1.6 fold enrichment (6-mer frequency, TF over GST control)"
16,ATTCGT,"1.17 fold enrichment (6-mer frequency, TF over GST control)"
17,ATGGCC,"1.35 fold enrichment (6-mer frequency, TF over GST control)"
18,GAAAAT,"1.04 fold enrichment (6-mer frequency, TF over GST control)"
19,TTACAC,"1.3 fold enrichment (6-mer frequency, TF over GST control)"

# Molecular target: T2, EHF (Homo sapiens, UniProt Q9NZC4 1-300)
# T2 sequence: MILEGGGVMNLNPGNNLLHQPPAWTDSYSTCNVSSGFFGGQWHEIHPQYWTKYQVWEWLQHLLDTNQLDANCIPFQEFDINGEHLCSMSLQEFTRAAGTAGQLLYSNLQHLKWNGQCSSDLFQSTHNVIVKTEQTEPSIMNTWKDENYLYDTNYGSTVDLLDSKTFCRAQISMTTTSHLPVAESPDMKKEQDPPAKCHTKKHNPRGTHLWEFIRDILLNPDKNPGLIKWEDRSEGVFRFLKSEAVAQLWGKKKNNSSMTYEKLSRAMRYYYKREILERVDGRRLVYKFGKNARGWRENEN
# Experiment: as above
# Conditions: protein: recombinant; tags: N-terminal GST; dsDNA, one strand shown
# Method in brief: as §1
row,Sequence,binding signal
1,GTCTCG,"1.28 fold enrichment (6-mer frequency, TF over GST control)"
2,CGTATA,"1.09 fold enrichment (6-mer frequency, TF over GST control)"
3,GAATGT,"1.13 fold enrichment (6-mer frequency, TF over GST control)"
4,TCAAAC,"1.15 fold enrichment (6-mer frequency, TF over GST control)"
5,TTACGG,"1.31 fold enrichment (6-mer frequency, TF over GST control)"
6,CTCACG,"1.31 fold enrichment (6-mer frequency, TF over GST control)"
7,TCCTAT,"1.5 fold enrichment (6-mer frequency, TF over GST control)"
8,ATGCTC,"1.34 fold enrichment (6-mer frequency, TF over GST control)"
9,TCCGAA,"1.41 fold enrichment (6-mer frequency, TF over GST control)"
10,ATTTGA,"1.27 fold enrichment (6-mer frequency, TF over GST control)"
11,CTGCAT,"1.47 fold enrichment (6-mer frequency, TF over GST control)"
12,ACGTAT,"1.29 fold enrichment (6-mer frequency, TF over GST control)"
13,GGCTCT,"1.27 fold enrichment (6-mer frequency, TF over GST control)"
14,GCCTAA,"1.28 fold enrichment (6-mer frequency, TF over GST control)"
15,CGATTG,"1.1 fold enrichment (6-mer frequency, TF over GST control)"
16,TTACAT,"1.43 fold enrichment (6-mer frequency, TF over GST control)"
17,TAAATT,"1.32 fold enrichment (6-mer frequency, TF over GST control)"
18,CCCTCG,"1.24 fold enrichment (6-mer frequency, TF over GST control)"
19,TGCGCT,"1.25 fold enrichment (6-mer frequency, TF over GST control)"
20,CAAAAT,"1.16 fold enrichment (6-mer frequency, TF over GST control)"

row,Sequence,binding signal
1,TTAGCT,"1.2 fold enrichment (6-mer frequency, TF over GST control)"
2,TAACCT,"1.29 fold enrichment (6-mer frequency, TF over GST control)"
3,AACATA,"1.31 fold enrichment (6-mer frequency, TF over GST control)"
4,TACCTA,"1.22 fold enrichment (6-mer frequency, TF over GST control)"
5,ACTCAA,"1.18 fold enrichment (6-mer frequency, TF over GST control)"
6,AAAAAT,"1.37 fold enrichment (6-mer frequency, TF over GST control)"
7,CCAATT,"1.25 fold enrichment (6-mer frequency, TF over GST control)"
8,CCGATT,"1.4 fold enrichment (6-mer frequency, TF over GST control)"
9,ACCTCT,"1.37 fold enrichment (6-mer frequency, TF over GST control)"
10,AGCTCT,"1.18 fold enrichment (6-mer frequency, TF over GST control)"
11,TGTATG,"1.2 fold enrichment (6-mer frequency, TF over GST control)"
12,CAATCC,"1.07 fold enrichment (6-mer frequency, TF over GST control)"
13,AAGTAC,"1.59 fold enrichment (6-mer frequency, TF over GST control)"
14,TCAACC,"1.15 fold enrichment (6-mer frequency, TF over GST control)"
15,GATGAC,"1.43 fold enrichment (6-mer frequency, TF over GST control)"
16,ATTCGT,"1.08 fold enrichment (6-mer frequency, TF over GST control)"
17,ATGGCC,"1.27 fold enrichment (6-mer frequency, TF over GST control)"
18,GAAAAT,"1.14 fold enrichment (6-mer frequency, TF over GST control)"
19,TTACAC,"1.39 fold enrichment (6-mer frequency, TF over GST control)"

# Reference: publication PMC7862700, “An all-to-all approach to the identification of sequence-specific readers for epigenetic DNA modifications on cytosine”
